# Many of the other results were omitted from the sample, so hits are more common in it than they were.
# Dicer inh: inhibitors of Dicer pre-microRNA processing, primary screen, biochemical, cat-ELCCA, chemiluminescence | Endoribonuclease Dicer (Homo sapiens), Q9UPY3 | cat-ELCCA pre-miR-21 Dicer processing; stronger effect = higher value | z-score at 25 µM | 6% of 47,000 active | AID 1347074, 2019; in the data active = z-score above about 3, passing the limit was not always enough;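 also: higher signal means more uncleaved substrate so more Dicer inhibition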
# Target sequence (Q9UPY3 whole entry, looked up): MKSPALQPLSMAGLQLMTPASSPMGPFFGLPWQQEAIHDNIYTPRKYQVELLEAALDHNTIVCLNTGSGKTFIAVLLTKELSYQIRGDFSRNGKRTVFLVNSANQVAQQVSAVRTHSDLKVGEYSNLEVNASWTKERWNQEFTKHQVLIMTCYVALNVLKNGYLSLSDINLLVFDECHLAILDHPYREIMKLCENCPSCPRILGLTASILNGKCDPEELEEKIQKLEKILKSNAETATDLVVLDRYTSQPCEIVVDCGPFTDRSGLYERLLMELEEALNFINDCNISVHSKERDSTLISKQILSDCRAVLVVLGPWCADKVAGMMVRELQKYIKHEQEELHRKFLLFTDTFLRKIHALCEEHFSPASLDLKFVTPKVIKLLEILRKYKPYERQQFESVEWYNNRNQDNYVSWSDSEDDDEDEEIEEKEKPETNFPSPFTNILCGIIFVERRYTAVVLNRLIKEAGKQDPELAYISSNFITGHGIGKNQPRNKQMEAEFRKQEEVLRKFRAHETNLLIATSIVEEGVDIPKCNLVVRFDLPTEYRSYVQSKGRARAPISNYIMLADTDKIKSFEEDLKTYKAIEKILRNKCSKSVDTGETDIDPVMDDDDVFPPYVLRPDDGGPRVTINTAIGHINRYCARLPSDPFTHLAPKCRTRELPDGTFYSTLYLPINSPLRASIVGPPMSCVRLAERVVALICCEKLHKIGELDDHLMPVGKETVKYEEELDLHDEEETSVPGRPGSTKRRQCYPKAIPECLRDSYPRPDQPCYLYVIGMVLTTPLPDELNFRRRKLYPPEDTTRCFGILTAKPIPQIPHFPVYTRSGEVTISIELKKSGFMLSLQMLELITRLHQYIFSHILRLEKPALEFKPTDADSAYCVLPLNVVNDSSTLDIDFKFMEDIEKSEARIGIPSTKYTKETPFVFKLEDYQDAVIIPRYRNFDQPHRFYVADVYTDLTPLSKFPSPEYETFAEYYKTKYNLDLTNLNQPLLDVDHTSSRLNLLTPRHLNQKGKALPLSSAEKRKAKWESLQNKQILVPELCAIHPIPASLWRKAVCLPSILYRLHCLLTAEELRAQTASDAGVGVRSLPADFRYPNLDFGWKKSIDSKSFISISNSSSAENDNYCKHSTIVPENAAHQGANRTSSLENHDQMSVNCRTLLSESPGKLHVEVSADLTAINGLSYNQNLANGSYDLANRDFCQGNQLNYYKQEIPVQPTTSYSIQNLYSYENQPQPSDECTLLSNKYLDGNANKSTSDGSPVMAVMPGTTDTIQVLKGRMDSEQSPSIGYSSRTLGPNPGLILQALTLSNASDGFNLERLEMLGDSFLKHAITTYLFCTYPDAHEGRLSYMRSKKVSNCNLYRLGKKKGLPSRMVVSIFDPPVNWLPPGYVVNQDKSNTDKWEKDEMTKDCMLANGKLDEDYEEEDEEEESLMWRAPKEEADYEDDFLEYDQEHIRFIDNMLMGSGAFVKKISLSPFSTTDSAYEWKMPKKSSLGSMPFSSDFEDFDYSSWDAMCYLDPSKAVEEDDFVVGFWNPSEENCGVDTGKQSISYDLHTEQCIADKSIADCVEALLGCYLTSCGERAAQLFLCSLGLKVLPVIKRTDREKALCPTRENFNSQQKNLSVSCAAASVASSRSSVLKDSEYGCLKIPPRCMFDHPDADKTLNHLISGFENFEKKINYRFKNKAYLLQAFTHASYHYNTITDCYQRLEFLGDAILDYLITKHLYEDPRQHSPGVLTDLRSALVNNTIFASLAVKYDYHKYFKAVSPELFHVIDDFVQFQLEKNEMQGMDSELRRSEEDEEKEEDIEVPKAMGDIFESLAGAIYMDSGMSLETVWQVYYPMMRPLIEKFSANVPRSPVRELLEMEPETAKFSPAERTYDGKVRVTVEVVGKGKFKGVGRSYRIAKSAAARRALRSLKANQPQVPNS
# Hits are given with their value; . = inactive.
SMILES,Dicer inh
CCCC(C(=O)O)N1C(=O)NC2NC(=O)NC21 (configuration not stated),3.4
CCSc1ccsc1C1C(C#N)=C(N)N(c2cccnc2)C2=C1C(=O)CC(c1ccccc1)C2 (configuration not stated),.
NC(=O)CSc1nc2ccccc2n1CCO,.
CC(=O)c1ccc(Oc2ccc([N+](=O)[O-])c(Oc3ccc(C(C)=O)cc3)n2)cc1,.
O=c1sc(-c2ccccc2)ncc1-c1ccccc1,.
N#CC1CCC(CNC(=O)c2sc3ccccc3c2Cl)CC1 (configuration not stated),.
C=CCSc1nnc2sc3ccccc3n12,.
C=CCOc1ccc(C2CC(=O)Nc3nc(N)[nH]c(=O)c32)cc1 (configuration not stated),.
COc1ccc(C2=NN3C(C2)c2ccccc2OC3c2ccncc2)cc1 (configuration not stated),.
N#CC1=C(N)Oc2cc(O)ccc2C1c1ccccc1Cl (configuration not stated),.
FC(F)(F)c1cccc(CSc2ncc(C(F)(F)F)cc2C(F)(F)F)c1,3
COC(=O)CN1C(=O)C(=O)c2ccccc21,.
CCn1c2c(c3cc(OCc4ccccc4)ccc31)CCCC2=O,.
Cc1ccccc1OC1C(=O)N(Cc2ccc3c(c2)OCO3)C1c1ccc2c(c1)OCO2 (configuration not stated),.
CCOC(=O)c1c(NC(=S)NCc2ccccc2)sc2c1CCN(C(=O)OCC)C2,3.7
CSc1sc(Br)c2c1/C(=N/OC(=O)c1ccc(Cl)cc1)CC(C)(C)C2,.
Cn1c(=O)[nH]c(=O)c2c1nc(NCCCO)n2CCCc1ccccc1,3.4
COC(=O)C1=C(C)NC2=C(C(=O)CC(C)(C)C2)C1c1cc2c(cc1Cl)OCO2 (configuration not stated),.
COc1ccc(C2CC(=O)C3=C(C2)Nc2ccccc2NC3c2ccc(Cl)cc2)cc1 (configuration not stated),.
COc1ccccc1C1Nc2ccccc2NC2=C1C(=O)CC(c1ccccc1)C2 (configuration not stated),.
CCOC(=O)Nc1cc(Cl)cc(Cl)c1,.
Cc1ccc(C)n1CCN1CCN(C(=O)CSc2nc3ccccc3nc2N2CCOCC2)CC1,3
CCCN1C(=O)C2(/C(=C(/O)c3ccc(Cl)cc3)C(=O)C(=O)N2CCCN(C)C)c2ccccc21 (configuration not stated),.
Cc1ccccc1NC(=S)N1CCCCC1C (configuration not stated),3.4
Cc1ccc(C)n1-c1cc([N+](=O)[O-])ccc1-n1ccnc1,.
SMILES,Dicer inh
Fc1cccc(CN2CCN(Cc3ccco3)CC2)c1,3.48
Cc1cc(C)c2c(=O)c(/C=C3/SC(=S)N(c4cccc(Cl)c4)C3=O)coc2c1,.
CC(C)(C)Nc1nc(C(=O)O)nc(N2CCOCC2)n1,.
Cc1nc2n(CCN3CCOCC3)c3ccccc3n2n1,.
COc1cc(CNCCSc2nnnn2C)ccc1OCc1ccc(F)cc1Cl,.
COC(=O)c1cc(Cl)ccc1Oc1ccc([N+](=O)[O-])c(Oc2ccc(Cl)cc2C(=O)OC)n1,.
COC(=O)CSc1nc(N)nc(C)c1Cl,.
CCOC(=O)c1cnc(Nc2ccccc2)nc1C(F)(F)F,.
NNC(=O)c1oc2nc(-c3ccc(Cl)cc3)cc(-c3ccccc3)c2c1N,.
O=C(Cn1nc(C(F)F)cc1C1CC1)N1CCCC1,3.1
CC(C)c1ccc(NC2(C#N)CCCCC2)cc1,.
O=C(NC(=O)N1CCCCC1)c1ccc(F)cc1F,.
Cc1ccc(NC(=S)N(CCC#N)C2CCCCC2)c(C)c1,.
O=c1[nH]n(-c2ncnc3sc4c(c23)CCCC4)c(=O)c2ccccc12,.
Cc1ccc(C)c(COc2ccc(C)nc2NC(=O)c2ccc(F)cc2)c1,3.8
COC(=O)c1cccn1-c1ccccc1[N+](=O)[O-],.
CC(C)(C)C(=O)Nc1cc(Cl)c(Cl)cc1Cl,.
CN(C)/C=N/c1nc(Sc2c(Cl)cccc2[N+](=O)[O-])n[nH]1,.
CCOC(=O)Nc1ccc2c(c1)N(C(=O)NC)c1ccccc1CC2,3.5
CCN(/C=C/c1nnnn1-c1ccc(Br)cc1)CC,.
COc1ccc(CC2CCC(=NO)CC2)cc1 (configuration not stated),.
Cc1cc(Cc2ccc(C(F)(F)F)cc2)c(=O)[nH]n1,3.1
Cc1ccc(-c2nc(/N=C/NOC(=O)c3ccc([N+](=O)[O-])cc3)sc2C)cc1Cl,3.6
CCOC(=O)c1cnc(C(F)(F)F)nc1Sc1n[nH]c(-c2cc(Cl)cc(Cl)c2)n1,.
CC(=O)OCCOCn1cc(F)c(=O)[nH]c1=O,.
SMILES,Dicer inh
NS(=O)(=O)c1ccc(NNC(=S)NCc2ccc(F)cc2)cc1,.
COc1ccc(-c2nn3c(Cc4ccccc4)nnc3s2)cc1,.
CCCCCSc1nnc2[nH]c(=O)cc(N)n12,4.5
O=C(NC(=S)N1CCc2ccccc21)c1cncc(C#Cc2ccccc2)c1,3.8
COc1ccc(-c2c(C)nc3ccc(Cl)cc3c2-c2ccccc2)cc1OC,.
C=CCOc1ccc(/C(O)=C2/C(=O)C(=O)N(CCCOC)C23C(=O)N(C)c2ccccc23)cc1 (configuration not stated),3.56
CCOC(=O)c1c(C)nc2ccc(Cl)cc2c1-c1ccccc1,.
CCOC(=O)c1cnc(O/N=C/c2ccc(F)cc2)nc1C(F)(F)F,.
CCOc1nc2c(c(-c3ccc(OC)cc3)c1C#N)Cc1ccccc1-2,.
CCSc1cc(C(F)(F)F)c(C(=O)N(C)Cc2c(OC)cccc2OC)cn1,.
Cc1cc(C)n(CC(=O)Nc2cccc(Cl)c2)c(=O)c1C#N,.
COc1ccc(C2=NN3C(C2)c2cc(Cl)ccc2OC3c2cccnc2)cc1 (configuration not stated),.
CCOC(=O)[C@@H](N)Cc1ccccc1,.
O=C1C=C(N2CCN(c3ccc(F)cc3)CC2)C2(CCCCC2)O1,.
CN(C)C=NC(=O)c1sc(S(C)(=O)=O)c2c1CCC=C2,.
O=C(CC1SC(=Nc2ccc(O)cc2)NC1=O)Nc1ccc(Br)cc1 (configuration not stated),3.78
Cc1cc(C)c2c3c(sc2n1)C(=O)N(c1cccc(C(F)(F)F)c1)CC(=O)N3,.
Cc1onc(-c2c(Cl)cccc2Cl)c1NC(=O)Nc1ccc(Oc2ccc(Cl)cc2)nc1,.
COc1cccc(C2C(C#N)=C3N=C(N)c4ccccc4N3C3=C2C(=O)CC(C)(C)C3)c1OC (configuration not stated),.
COc1ccc(SCCC(=O)NNS(=O)(=O)c2ccc(-c3ccccn3)s2)cc1,.
O=C(c1nc2nc(-c3ccc(Cl)cc3)cc(C(F)(F)F)n2n1)N1CCOCC1,.
C=C(C)Cn1c(SCCC(=O)OC)nc2sc3c(c2c1=O)CC(C)(C)OC3,.
CCSC1=C(C#N)C(=O)NC(c2ccc(OC)cc2OC)S1 (configuration not stated),.
C=CCOC(=O)COc1ccc2c(c1)oc(=O)c1ccccc12,.
O=C(Nc1c(C(=O)c2ccc(F)cc2)oc2ccccc12)c1ccco1,.
SMILES,Dicer inh
O=C(Nc1nc2ccccc2c(=O)s1)c1ccccc1,.
Clc1ccc(SCc2nsc(Sc3ccc(Cl)cc3)n2)cc1,.
CSc1ccc(C2c3c(oc4ccc(C)cc4c3=O)C(=O)N2c2ccccn2)cc1 (configuration not stated),.
CN(Cc1ccccc1)C(=O)c1cc2n(n1)C(C(F)(F)F)CC(c1ccccc1)N2 (configuration not stated),3
O=C(Oc1cccnc1)C1c2ccccc2Oc2ccccc21,.
CCCc1nc(SCC(=O)c2ccccc2Cl)[nH]c(=O)c1C,.
c1ccc2nc(N3CCOCC3)c(N3CCOCC3)nc2c1,.

# Bioassay records: PubChem, Center for Chemical Genomics, University of Michigan
